Measurements taken from paper PMC6212833.
In all, about 2,000 compounds were measured (“B-score”: median about -0.0024, highest 2% from about 4 on). Only a selection was taken, and the highest values are over-represented in it overall. Where a SMILES comes first, the peptide text is derived from it. [ ]: non-standard residue; d: D form. dPhe(4-Cl) = N[C@H](Cc1ccc(Cl)cc1)C(=O)O; d2Nal = N[C@H](Cc1ccc2ccccc2c1)C(=O)O; dCit = NC(=O)NCCC[C@@H](N)C(=O)O; d3Pal = N[C@H](Cc1cccnc1)C(=O)O

Tested on: Balamuthia mandrillaris (ATCC PRA-291) trophozoites, axenic culture
Assay: primary screen, b score
Conditions: 20 µM
Method: Screening of a clinically approved library of compounds, compiled by the Small Molecule Discovery Center (SMDC) at the UCSF, was completed at 20 µM in 0.2% DMSO. All 2,177 drugs in the library were stored as 10 mM stocks dissolved in 100% DMSO (Sigma-Aldrich) at −20°C. B. mandrillaris amoebae were resuspended in axenic medium and distributed into opaque 384-well plates (Corning) at a density of 3,000 amoebae per well using a BioMek NX liquid handler. Negative-control wells were treated with vehicle only (0.2% DMSO in axenic medium), and positive-control wells simulating total destruction of amoebae were seeded with amoeba lysate generated by 3 consecutive freeze-thaw cycles. Following 72 h of incubation, 30 µl of CellTiter Glo reagent (CTG; Promega) was added to each well. The luminescence was measured with a Promega GloMax-Multi+ plate reader at 2, 4, and 8 h after CTG addition. […] The B-score, representing a plate-based statistical approach for correcting row, column, and edge effects, was also calculated for each compound in the library (75).

Structure (SMILES)	B-score
O=C1CCCC(=O)C1C(=O)c1ccc(C(F)(F)F)cc1[N+](=O)[O-]	4.46
CC(C)C(=O)Nc1ccc([N+](=O)[O-])c(C(F)(F)F)c1	0.258
C[C@H](CCC(=O)O)[C@H]1CCC2C3C(CC[C@@]21C)[C@@]1(C)CC[C@@H](O)C[C@H]1C[C@H]3O (stereo partly shown)	0.903
CSc1ccc2c(c1)C(N1CCN(C)CC1)Cc1ccccc1S2 (stereo not shown)	4.72
CSc1ccc2c(c1)N(CCC1CCCCN1C)c1ccccc1S2 (stereo not shown)	-2.17
CCSc1ccc2c(c1)N(CCCN1CCN(C)CC1)c1ccccc1S2	0.621
CC(C1=C(CCN(C)C)Cc2ccccc21)c1ccccn1 (stereo not shown)	0.12
CCC(CC)(CC(=O)Nc1cccc(/C=C/c2nc(C3CCC3)cs2)c1)C(=O)O	-0.153
OC[C@H]1O[C@@H](n2cnc3c2NC=NC[C@H]3O)C[C@@H]1O	-0.0925
Nc1nc(Cl)nc2c1ncn2C1O[C@H](CO)[C@@H](O)[C@@H]1F (stereo partly shown)	3.21
Nc1nc(Cl)nc2c1ncn2[C@H]1C[C@H](O)[C@@H](CO)O1	-1.53
Nc1nc(Cl)nc2c1ncn2[C@@H]1O[C@H](CO)[C@@H](O)[C@@H]1F	4.42
O=C(O)c1ccc(S(=O)(=O)N(Cl)Cl)cc1	1.61
Cc1nc2c([nH]1)-c1ccccc1N(C(=O)c1ccc(NC(=O)c3ccccc3-c3ccccc3)cc1)CC2	0.432
CC1=C(/C=C/C(C)=C/C=C/C(C)=C/C(=O)O)C(C)(C)CCC1	-2.29
O=C1Nc2ccc(Cl)cc2C(c2ccccc2Cl)=NC1O (stereo not shown)	0.787
COc1ccc(C(=O)CC(=O)c2ccc(C(C)(C)C)cc2)cc1	0.547
COc1ccc(C(=O)Nc2ccccc2CCC2CCCCN2C)cc1 (stereo not shown)	1.2
COc1ccc(C(=O)N2CCCC2=O)cc1	3.97
CCCCCCCCCC(=O)N[C@@H](Cc1c[nH]c2ccccc12)C(=O)N[C@@H](CC(N)=O)C(=O)N[C@@H](CC(=O)O)C(=O)N[C@@H]1C(=O)NCC(=O)N[C@@H](CCCN)C(=O)N[C@@H](CC(=O)O)C(=O)N[C@H](C)C(=O)N[C@@H](CC(=O)O)C(=O)NCC(=O)N[C@H](CO)C(=O)NC([C@@H](C)CC(=O)O)C(=O)N[C@@H](CC(=O)c2ccccc2N)C(=O)O[C@H]1C (stereo partly shown)	-0.0797
CC[C@]1(O)C[C@H]2CN(CCc3c([nH]c4ccccc34)[C@@](C(=O)OC)(c3cc4c(cc3OC)N(C)[C@H]3[C@@](O)(C(N)=O)[C@H](O)[C@]5(CC)C=CCN6CC[C@]43[C@@H]65)C2)C1	0.225
C#C[C@]1(O)CC[C@H]2[C@@H]3CCc4cc(O)ccc4[C@H]3CC[C@@]21C	1.29
O=C(O)CN(CCN(CC(=O)O)CC(=O)O)CC(=O)O [130802-L4]	1.65
CCOC(=O)[C@H](CCc1ccccc1)N[C@@H](C)C(=O)N1[C@H](C(=O)O)C[C@@H]2CCC[C@@H]21	0.0961
O=C(Nc1ccccc1)c1ccccc1O	2.94

Structure (SMILES)	B-score
O=C(CCCCCCC(=O)Nc1ccccc1)NO	6.71
CC(=O)Nc1ccccc1	1.19
CO[C@@]1(NC(=O)C(C(=O)O)c2ccc(O)cc2)C(=O)N2C(C(=O)O)=C(CSc3nnnn3C)CO[C@@H]21 (stereo partly shown)	-2.22
Clc1ccccc1C(c1ccccc1)(c1ccccc1)n1ccnc1	0.597
CN[C@@H]1C(OC2[C@H](O[C@H]3[C@H](O)[C@@H](O)[C@H](N=C(N)N)[C@@H](O)[C@@H]3N=C(N)N)OC(C)[C@]2(O)CO)OC(CO)C(O)C1O (stereo partly shown)	-0.0786
CN1C[C@H](C(=O)N[C@]2(C)O[C@@]3(O)C4CCCN4C(=O)[C@H](Cc4ccccc4)N3C2=O)C=C2c3cccc4[nH]cc(c34)C[C@H]21 (stereo partly shown)	0.00794
O=S(=O)(O)CCCS(=O)(=O)O	-0.716
CN1C(=O)CC(C)(c2ccccc2)C1=O (stereo not shown)	-0.587
N=C(N)N/N=C\c1c(Cl)cccc1Cl	1.73
CN(C)CCCOc1nn(Cc2ccccc2)c2ccccc12 [255688-L2]	-0.0539
O=C(O)c1nn(Cc2ccc(Cl)cc2Cl)c2ccccc12	4.66
CCn1nc(C(=O)O)c(=O)c2cc3c(cc21)OCO3	0.0115
Nc1nc(N)nc(-c2cc(Cl)ccc2Cl)n1	-4.01
O=C(N/N=C/c1ccc([N+](=O)[O-])o1)c1ccc(O)cc1	-0.646
CO[C@H]1/C=C/O[C@@]2(C)Oc3c(C)c(O)c4c(O)c(c(/C=N/N5CCN(C6CCCC6)CC5)c(O)c4c3C2=O)NC(=O)/C(C)=C\C=C\[C@H](C)[C@H](O)[C@@H](C)[C@@H](O)[C@@H](C)[C@H](OC(C)=O)[C@@H]1C	2.93
CC1=NN(c2ccccc2)C(=O)C1	-0.154
CC(=O)[C@]1(O)Cc2c(O)c3c(c(O)c2[C@@H](O[C@H]2C[C@H](N)[C@H](O)[C@H](C)O2)C1)C(=O)c1ccccc1C3=O	-0.033
CCCCC(=O)OCC(=O)[C@]1(O)Cc2c(O)c3c(c(O)c2[C@@H](O[C@H]2C[C@H](NC(=O)C(F)(F)F)[C@H](O)[C@H](C)O2)C1)C(=O)c1c(OC)cccc1C3=O	-0.809
COc1cccc2c1C(=O)c1c(O)c3c(c(O)c1C2=O)C[C@@](O)(C(=O)CO)C[C@@H]3OC1C[C@H](N)[C@H](O)[C@H](C)O1 (stereo partly shown)	0.333
COc1cccc2c1C(=O)c1c(O)c3c(c(O)c1C2=O)C[C@@](O)(C(=O)CO)C[C@@H]3O[C@H]1C[C@H](N)[C@@H](O)[C@H](C)O1	4.02
COc1cccc2c1C(=O)c1c(O)c3c(c(O)c1C2=O)C[C@@](O)(C(C)=O)C[C@@H]3O[C@H]1C[C@H](N)[C@H](O)[C@H](C)O1	0.546
COc1cccc2c1C(=O)c1c(O)c3c(c(O)c1C2=O)C[C@@](O)(C(=O)CO)C[C@@H]3O[C@H]1C[C@H](N)[C@H](O)[C@H](C)O1	9.99
CC(CCc1ccccc1)NC(C)C(O)c1ccc(O)cc1 (stereo not shown)	1.37
CCn1cc(C(=O)O)c(=O)c2cc(F)c(N3CCN(C)CC3)cc21 [518631-L6]	0.04
CC(=O)N[C@H](Cc1ccc2ccccc2c1)C(=O)N[C@H](Cc1ccc(Cl)cc1)C(=O)N[C@H](Cc1cccnc1)C(=O)N[C@@H](CO)C(=O)N[C@@H](Cc1ccc(O)cc1)C(=O)N[C@H](CCCNC(N)=O)C(=O)N[C@@H](CC(C)C)C(=O)N[C@@H](CCCN=C(N)N)C(=O)N1CCC[C@H]1C(=O)N[C@H](C)C(N)=O (Ac-[d2Nal][dPhe(4-Cl)][d3Pal]SY[dCit]LRP[dA]-NH2)	-2.68
Cc1c(F)c(N2CCNC(C)C2)cc2c1c(=O)c(C(=O)O)cn2C1CC1 (stereo not shown)	-0.223

Structure (SMILES)	B-score
O=C(O)CCCCCCCC(=O)O	0.466
CC(CN(C)C)CN1c2ccccc2Sc2ccccc21 (stereo not shown)	0.0868
CO[C@H]1/C=C/O[C@@]2(C)Oc3c(C)c(O)c4c(O)c(c5c(c4c3C2=O)=NC2(CCN(CC(C)C)CC2)N=5)NC(=O)/C(C)=C\C=C\[C@H](C)[C@H](O)[C@@H](C)[C@@H](O)[C@@H](C)[C@H](OC(C)=O)[C@@H]1C	1.11
OCCOCCN1CCN(C(c2ccccc2)c2ccc(Cl)cc2)CC1 (stereo not shown) [130849-L5]	1.53
C=C1CC[C@H](O)C/C1=C/C=C1\CCC[C@]2(C)C([C@H](C)/C=C/[C@H](C)C(C)C)CC[C@@H]12 (stereo partly shown)	0.264
CCc1cc2c(cc1CC)CC(NC[C@H](O)c1ccc(O)c3nc(O)ccc13)C2	1
Nc1ccc(S(=O)(=O)c2ccc(N)cc2)cc1	-0.0896
Cc1cc(N)c2ccccc2[n+]1CCCCCCCCCC[n+]1c(C)cc(N)c2ccccc21	13
Nc1ccn([C@@H]2CS[C@H](CO)O2)c(=O)n1	1.59
CN1C(CSCC(F)(F)F)Nc2cc(Cl)c(S(N)(=O)=O)cc2S1(=O)=O (stereo not shown)	0.321
CCN[C@H]1C[C@H](C)S(=O)(=O)c2sc(S(N)(=O)=O)cc21	-1.38
CC[C@@]1(O)C(=O)OCc2c1cc1n(c2=O)Cc2cc3c(CN(C)C)c(O)ccc3nc2-1	2.13
CCCCCCCCCCCCC[N+](C)(C)Cc1ccccc1	3.43
CCCCCCCCCCCCCCCCCCCCCCO	-0.00277
CCCCCCCCCCCCCCCC[n+]1ccccc1	7.82
O=S(=O)(OC[C@H]1O[C@@H](O[C@]2(COS(=O)(=O)[O][Al]([OH])[OH])O[C@H](OS(=O)(=O)[O][Al]([OH])[OH])[C@@H](OS(=O)(=O)[O][Al]([OH])[OH])[C@@H]2OS(=O)(=O)[O][Al]([OH])[OH])[C@H](OS(=O)(=O)[O][Al]([OH])[OH])[C@@H](OS(=O)(=O)[O][Al]([OH])[OH])[C@@H]1OS(=O)(=O)[O][Al]([OH])[OH])[O][Al]([OH])[OH]	-0.0184
C/C=C/C/C=C/CCC(=O)[C@H]1O[C@H]1C(N)=O	-0.632
CN(CC(=O)O)C(=N)N	-5.89
CN1C2CCC[C@H]1C[C@H](NC(=O)c1nn(C)c3ccccc13)C2	-0.598
C[S+](CC[C@H](N)C(=O)O)C[C@H]1O[C@@H](n2cnc3c(N)ncnc32)[C@H](O)[C@@H]1O (stereo partly shown)	0.856
CC(=O)c1ccc2c(c1)N(CCCN1CCC(CCO)CC1)c1ccccc1S2	-0.0165
Oc1ccc(Cl)cc1Cc1cc(Cl)ccc1O	5.34
CC(C)(C)CC(C)(C)c1ccc(O)c(Cc2ccc(Cl)cc2Cl)c1	2.02
Oc1ccc(Cl)cc1	0.00397
